NRP1-CendR mod: modulators of CendR peptide binding to NRP-1, primary screen, biochemical, fluorescence polarization, uHTS | actives 0.85% (n = 360,000) | inhibition, % at 25 µM | FAM-RPARPAR peptide binding to NRP-1 | Neuropilin-1 (Homo sapiens), O14786;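 active means inhibition or corrected inhibition above about 18%, plus a signal ratio from 0.5 to 1.5, limit read from the data, passing the limit was not always enough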
ADAM10 inh: human ADAM10 inhibitors, primary screen, biochemical, QFRET, HTS | Disintegrin and metalloproteinase domain-containing protein 10 (Homo sapiens), O14672 | recombinant ADAM10, EDANS/DABCYL FRET peptide cleavage, 3 h | inhibition, % at 7 µM | actives 0.62% (n = 370,000) | AID 720582, 2013;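 active means inhibition above a per-campaign cutoff equal to the mean of compounds falling between control-based bounds plus 3 SD, cut at about 20% in these data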;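 further: 0% = DMSO wells while the 100% control is not disclosed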
KLK7 zymogen act: proKLK7 zymogen activators, primary screen, biochemical, fluorescence intensity | Kallikrein-7 (Homo sapiens), P49862 | purified proKLK7, EDANS-DABCYL substrate fluorescence; 100% is mature enzyme control, 0% vehicle | activation, % at 7 µM | actives 0.9% (n = 370,000) | AID 652039, 2013;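 active means activation above the mean of all tested compounds plus 3 SD, computed per campaign excluding outliers beyond control limits, cut at about 13% in these data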
Target sequence (P49862 whole entry, looked up): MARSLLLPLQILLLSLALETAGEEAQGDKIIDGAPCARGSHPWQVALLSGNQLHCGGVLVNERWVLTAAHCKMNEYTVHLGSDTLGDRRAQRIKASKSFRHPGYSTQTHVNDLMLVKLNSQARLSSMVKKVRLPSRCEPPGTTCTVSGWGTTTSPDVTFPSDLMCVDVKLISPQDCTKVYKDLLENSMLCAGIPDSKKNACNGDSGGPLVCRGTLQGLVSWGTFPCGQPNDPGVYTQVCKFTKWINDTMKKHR
HGIII-sPLA2 inh: human group III sPLA2 inhibitors, primary screen, biochemical, QFRET, BODIPY PC-A2 liposome substrate; actives 0.56% (n = 370,000); inhibition, % at 12.2 µM; AID 743126, 2013; QFRET BODIPY PC-A2 liposome hydrolysis, fluorescence; Group 3 secretory phospholipase A2 (Homo sapiens), Q9NZ20;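 active means inhibition above mean plus 3 SD of compounds lying within the high and low control bounds, cut at about 19% in these data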;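 further: 0% = median of test compound wells and 100% = no enzyme DMSO wells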
ADAM17 inh: ADAM17 inhibitors, primary screen, biochemical, QFRET; AID 720648, 2013; actives 0.83% (n = 370,000); recombinant ADAM17, EDANS/DABCYL FRET peptide cleavage; Disintegrin and metalloproteinase domain-containing protein 17 (Homo sapiens), P78536; inhibition, % at 6.95 µM;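 active means inhibition above the mean of compounds lying between control limits plus 3 SD, set per campaign, cut at about 8.5% in these data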;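 further: 0% = DMSO-only wells as the low control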
ADAM10 confirm: human ADAM10 inhibitors, confirmation, biochemical, QFRET, triplicate. ADAM10 QFRET peptide cleavage, EDANS fluorescence. shares compounds with ADAM10 inh. inhibition, % at 6.95 µM. actives 1% (n = 2,100). AID 743208, 2013;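 active means inhibition above about 20% chosen separately for each screening run, limit read from the data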;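 further: 0% = DMSO wells and 100% = marimastat wells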
ADAM17 ctr: ADAM17 inhibitors, counter-screen for ADAM10 exosite inhibitor project, biochemical, QFRET, high throughput; ADAM17 QFRET peptide cleavage, EDANS fluorescence; inhibition, % at 6.95 µM; actives 0.5% (n = 2,100); shares compounds with ADAM10 inh;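 active means mean triplicate inhibition above the solvent-only control wells' mean plus 3 SD, cut at about 12% in these data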;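 further: 0% = DMSO wells and 100% = marimastat wells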
The depositor's hits bear a star; i = inactive; . = not tested or not shown. Hits are enriched below; roughly 3.4% of the tested compounds scored in any of these assays.

SMILES | NRP1-CendR mod | ADAM10 inh | KLK7 zymogen act | HGIII-sPLA2 inh | ADAM17 inh | ADAM10 confirm | ADAM17 ctr
O=C(Nc1ccc(C(O)(C(F)(F)F)C(F)(F)F)cc1)c1ccc(Cl)cc1 | . | 23* | . | -13 | 6 | 2 | 1
Cc1ccc(N2CC(C(=O)Nc3nnc(SCC(N)=O)s3)CC2=O)cc1 (stereo not given) | -13 | 81* | 0 | 0 | 0 | 1 | -1
O=C(NCc1ccc(F)cc1)c1ccc(S(=O)(=O)Nc2cccc(C(F)(F)F)c2)cc1 | 2 | 27* | 0 | -45 | 8 | -1 | 0
CC(C)(C)c1ccc(-c2noc(CCC(=O)NC3CC3)n2)cc1 | . | -4 | . | 2 | -5 | . | .
COc1ccccc1-c1cc(C(=O)N/N=C/C=C/c2ccccc2[N+](=O)[O-])c2ccccc2n1 | 1 | 20* | -1 | -5 | 8 | 8 | 2
COc1ccc(S(=O)(=O)N2CCOCC2)cc1C(=O)Nc1ccc(N2CCCCCC2)cc1 | 0 | 20* | -1 | 5 | 4 | 8 | 4
Cc1ccccc1OCCC(=O)OCC(=O)Nc1ccc(C)c(S(=O)(=O)N2CCCCC2)c1 | -2 | 18 | 0 | -26 | 8 | . | .
COc1ccc(-c2c(C)oc3c(CN4CCCCC4C)c(O)ccc3c2=O)cc1OC (stereo not given) | -1 | i | 5 | -1 | -236 | . | .
C[C@@H](c1ccccc1)N1C[C@H](COCc2ccccc2)Oc2cc(N3CC[C@H](O)C3)ccc2S1(=O)=O | 0 | 21* | 0 | -15 | 7 | 7 | 2
COC(=O)[C@@]12CCCCC3=C1N(CCC3)C(=O)[C@H]2CC(=O)N1CCSCC1 | . | -6 | 0 | 0 | -4 | . | .
O=C(NCCc1nc2ccccc2[nH]1)c1ccco1 | -3 | -2 | 0 | -3 | -4 | . | .
COC(=O)[C@]12C[C@H](CC(=O)NCCC(C)C)C(=O)N(Cc3ccc(Cl)cc3Cl)C1=C[C@H](C(C)(C)C)O[C@@H]2C | . | 6 | 1 | 3 | 1 | . | .
CC1CCCC(C)N1C(=C(Cl)Cl)C(=C1SCCS1)[N+](=O)[O-] (stereo not given) | 14 | 21* | 1 | -7 | 8 | 1 | 1
N#Cc1ccc(NC(=O)Cn2cnc([N+](=O)[O-])c2)cc1 | 10 | -6 | 0 | -1 | 0 | . | .
OC(CN1CCN(c2ccccn2)CC1)Cn1c2ccc(Cl)cc2c2cc(Cl)ccc21 (stereo not given) | -2 | 22* | 0 | -18 | 8 | 10 | 4
CC1Cc2ccccc2N1C(=O)c1ccc(N2CCCC2)c([N+](=O)[O-])c1 (stereo not given) | 18 | 24* | 0 | 6 | 5 | 1 | 0
NS(=O)(=O)c1ccc(CCNc2nn3c(-c4cccc(OC(F)(F)F)c4)cnc3s2)cc1 | -7 | 21* | 0 | -77 | 6 | 5 | 1
COc1ccc(CN2C(=O)N3Cc4ccccc4C3CS2(=O)=O)cc1 (stereo not given) | . | 3 | 0 | 6 | 2 | . | .
Cc1cc(S(=O)(=O)N(Cc2ccc(C(C)C)cc2)CC2CCCO2)ccc1-n1cnnn1 (stereo not given) | 15 | 24* | 0 | -12 | 5 | 5 | 1
COc1ccc(NC(=O)CN(C)C(=O)c2cn(-c3ccccc3)nc2-c2ccc(OC)cc2)cc1 | 3 | 26* | 1 | -32 | 7 | 0 | 1
Cc1cccc2nc(-c3ccco3)c(Nc3ccccc3)n12 | -10 | i | 4 | -1 | -316 | . | .
COC(=O)c1cc(-c2cccc(C(F)(F)F)c2)c(=O)n2c1CCC2 | . | -20 | 0 | 11 | -11 | . | .
NC(=O)c1c(C(F)(F)F)cc(-c2ccccc2)nc1NCCO | 7 | -438 | 7 | -2 | -136 | . | .
O=C(O)c1ccc(C#Cc2cccc(F)c2)cn1 | . | 26* | 0 | 10 | -3 | 1 | 1
COC[C@@H]1CCCN1c1cccc2c1S(=O)(=O)N(C1CC1)CCCO2 | . | -8 | 0 | 3 | -6 | . | .
SMILES | NRP1-CendR mod | ADAM10 inh | KLK7 zymogen act | HGIII-sPLA2 inh | ADAM17 inh | ADAM10 confirm | ADAM17 ctr
CCN(C(=O)CN1CCN(c2nc(-c3ccccc3)cs2)CC1)c1ccccc1C | . | 16 | 1 | -4 | 7 | . | .
COC(=O)CC(=O)O[C@H]1C=C[C@@H](NC(=O)OC(C)(C)C)C1 | 3 | -4 | 1 | -11 | -3 | . | .
CC(C)Oc1ccc2c(=O)c(-c3ccccc3)coc2c1 | -7 | 1 | 0 | -3 | -3 | . | .
CCOc1ccc(-c2nc(N)ncc2Oc2ccccc2Br)c(O)c1 | 10 | 21* | -1 | -19 | 4 | 6 | 2
Cc1cccc(N2CCN(S(=O)(=O)c3ccc4c(c3)CC(=O)N4C)CC2)c1C | 7 | 21* | 0 | -22 | 1 | 1 | 1
COc1ccc(N2CCN(C(=O)c3ccc(C(C)(C)C)cc3)CC2)cc1 | 17 | 88* | 0 | 7 | -5 | 1 | 0
CSc1ccccc1NC(=O)COc1ccc2c(c1)OCO2 | 13 | -9 | 0 | 11 | -3 | . | .
Cc1onc(-c2ccccc2)c1C(=O)NC(=S)NNC(=O)c1cccnc1 | 3 | 24* | 0 | 3 | 5 | 5 | 1
CCCCOc1ccc(C(=O)n2ccc3ccc(-c4ccc5ccn(Cc6ccc(OC)cc6)c5c4)cc32)cc1 | . | -20 | 0 | 10 | -7 | . | .
CCCNS(=O)(=O)c1ccc(CCC(=O)Nc2cc(Cl)ccc2Oc2ccccc2)cc1 | 4 | 21* | 0 | -30 | 7 | 5 | 3
CN(Cc1ccccc1)C(=O)OCc1cn(Cc2c(F)cccc2F)nn1 | . | 1 | 0 | 4 | -2 | . | .
COC(=O)C1(C)CCc2cc(OC)ccc2C1=O (stereo not given) | -5 | -5 | 0 | 12 | -5 | . | .

Assay outcomes: PubChem BioAssay, several laboratories
